Screening results: PubChem, National Center for Advancing Translational Sciences (NCATS)
The entries come from a sample that favours hits as a whole.
Sm TGR block: inhibitors of Schistosoma mansoni thioredoxin glutathione reductase; Q962Y6; Potency, µM (highest dose often 114 µM), for the others: at the highest dose activity change, negative = inhibition, hits mostly inhibitors; purified TGR, DTNB reduction, TNB absorbance 405 nm; 360,000 compounds, 3% hits; further: potency means the concentration at half of the fitted maximal effect; on the % scale 0 is the no-effect control and ±100 the full control effect; nearly all actives have a fitted effect of over 60% in size
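TGR 20 nM + NADPH 100 uM (dispensed conc.), cpd preinc 15 min RT; start with NADPH (500 uM addition) then DTNB (15 mM addition). Kinetic TNB absorbance, 405 nm filter. Four-parameter Hill fit across titration.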
FBPA Giardia inh: inhibitors of Giardia lamblia fructose-1,6-bisphosphate aldolase. A8B2U2. purified Giardia FBPA. Potency, µM (titrated, usually from 59.6 µM), for the others: at the highest dose activity, negative = inhibition, hits mostly inhibitors. 290,000 compounds, 0.71% hits; further: potency means the concentration at half of the fitted maximal effect; on the % scale 0 is the no-effect control and ±100 the full control effect; nearly all actives have a fitted effect of over 55% in size
Target sequence (A8B2U2 whole entry, looked up): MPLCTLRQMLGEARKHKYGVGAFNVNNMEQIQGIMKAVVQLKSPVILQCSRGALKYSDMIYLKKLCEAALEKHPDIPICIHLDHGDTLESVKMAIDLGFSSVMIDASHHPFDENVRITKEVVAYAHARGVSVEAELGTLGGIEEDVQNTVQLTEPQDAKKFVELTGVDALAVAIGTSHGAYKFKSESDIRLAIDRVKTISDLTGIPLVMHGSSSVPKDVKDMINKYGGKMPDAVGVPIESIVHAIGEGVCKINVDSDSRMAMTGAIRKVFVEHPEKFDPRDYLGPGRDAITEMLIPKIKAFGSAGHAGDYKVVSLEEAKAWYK
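40 nM FBPA preincubated 10 min at RT with compound (up to 57.5 uM final), then substrate plus GAPDH/TPI/NAD/arsenate coupling and diaphorase/resazurin added. Fluorescence read after 20 min at RT, 525/598 nm.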
Cycloheximide cs: counter-screen for Shiga toxin inhibitors: cycloheximide protein synthesis inhibition. cell reporter, cycloheximide protein synthesis inhibition counterscreen. AID 2314. 300,000 compounds, 12% hits. max response, %; in the data active means max response mostly above about 13%, no sharp cut-off; inactive means mostly below about 14%; further: read at 38.3 µM for the half of the compounds with a filed dose; 0% is about no effect
TbPYK inhibitor: T. brucei pyruvate kinase inhibition. Q57TT1. TbPYK enzyme, Kinase-Glo Plus ATP luminescence, 45 min. Potency, µM (highest dose often 76.8 µM), for inactives: at the highest dose activity, negative = inhibition, hits mostly inhibitors. 410,000 compounds, 0.12% hits. AID 624173; further: potency means the concentration at half of the fitted maximal effect; on the % scale 0 is the no-effect control and ±100 the full control effect; nearly all actives have a fitted effect of over 50% in size
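Assay buffer: 50 mM TEA pH 7.2, 100 mM KCl, 10 mM MgCl2, 0.05% BSA, 0.01% Tween-20. Pyruvate kinase from T. brucei plus substrate met compound, then ADP (130 uM final). Luminescence was read post 45 min RT.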
Shiga inhibitor: blocks Shiga toxin action in Vero cells; Vero cells, Shiga toxin protein synthesis inhibition reporter; 290,000 compounds, 9.2% hits; inhibition, % at 38.7 µM; in the data active means inhibition mostly above about 28%, no sharp cut-off; inactive means mostly below about 43%; further: 0% is about no effect
LmPK inhibitor: inhibitors of Leishmania mexicana pyruvate kinase; purified LmPK, Kinase-Glo ATP luminescence, 1 h; Potency, µM (titrated, usually from 57.5 µM), inactives show at the highest dose activity change, negative = inhibition, usual class: inhibitors; 290,000 compounds, 0.37% hits; AID 1721; further: potency means the concentration at half of the fitted maximal effect; on the % scale 0 is the no-effect control and ±100 the full control effect
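In 50 mM imidazole pH 7.2 with 7 mM MgCl2, LmPK (0.1 nM) turned over PEP (0.5 mM) and ADP (0.1 mM) for 1 h at room temperature. Luciferase read-out of ATP.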
* = called active by the depositor; ? = inconclusive; / = no result shown; + = active, no number; [ ] = another dose, or the depositor's remark. Unless noted, the call rests on the fitted dose curve; in most records, active means well fitted curve in the direction sought with a large enough effect; inconclusive means small, poorly fitted or top-dose-only effect, or another doubt; inactive means no such curve, though single readings can be large; an effect the other way counts as inactive or inconclusive.

SMILES	Sm TGR block	FBPA Giardia inh	Cycloheximide cs	TbPYK inhibitor	Shiga inhibitor	LmPK inhibitor
CCN(CC)c1ccc(/C=c2\sc3nc4ccccc4n3c2=O)c(O)c1	-14.1%	-1.1%	18.6	-28.4%	38.0*	-0.1%
COc1ccccc1NC(=O)Cn1c(=O)n(-c2ccc(C)cc2)c(=O)c2c1cnn2C	8.6%	/	/	1.1%	/	/
O=C(NCCSCc1c(F)cccc1Cl)Nc1ccccc1	10.0%	-0.1%	31.7*	6.9%	75.0*	1.8%
Cn1c(=O)n(C)c2cc(/C=C3/SC(=O)N(CC(=O)N4CCOCC4)C3=O)ccc21	0.0%	-11.6%	-4.4	-2.8%	-19.5	-6.6%
Cc1cccc(Oc2coc3cc(OC(=O)c4cccs4)ccc3c2=O)c1	16.4%	-0.2%	28.9*	5.9%	50.4*	-0.2%
CCCOc1ccc(C2C(=O)N(C3CCCCCC3)CC(=O)N2Cc2ccc(OC)cc2)cc1OC (stereo not drawn)	-0.7%	/	/	-4.3%	/	/
COc1ccccc1N=Nc1nc(-c2ccccc2)c(-c2ccccc2)[nH]1	-6.9%	13.7%	11.9*	-3.8%	-1.5	-3.3%
CCOC(=O)C1CCN(C(c2ccc(OCC)cc2)c2c(O)cc(C)n(CCOC)c2=O)CC1 (stereo not drawn)	10µM*	/	/	-5.2%	/	/
COc1ccc(C(=O)COC(=O)c2ccc(NC(=O)c3ccccc3)cc2)cc1	32.2%	5.6%	1.1	4.3%	3.1	-2.4%
Cc1ccc(CNC(=O)C2CC(c3cccc([N+](=O)[O-])c3)=NO2)o1 (stereo not drawn)	31.6µM*	0.5%	33.0*	-7.4%	64.5*	-0.1%
CCc1ccc(N2C(=O)CN(Cc3cccs3)C2=S)cc1	9.9%	-0.3%	28.1*	-3.1%	12.2	8.7%
CC(Cc1cccs1)NC(=O)Nc1ccc(Cl)cc1 (stereo not drawn)	-12.6%	-6.3%	28.7*	0.1%	88.5*	4.4%
c1ccc2c(c1)Cn1c-2nc2ccccc21	-0.8%	-15.0%	31.6*	?	61.7*	14.1µM*
COCCCNC(=O)c1cc(-c2cccnc2)nc2ccc(S(=O)(=O)N3CCC(C)CC3)cc12	7.3%	/	/	0.9%	/	/
C/C(CC(=O)Nc1ccc(Cl)cn1)=N\NC(=O)Cc1cccs1	-12.6%	-2.8%	12.6*	-0.7%	26.1	3.3%
CN(C(=O)CO)c1c(I)c(C(=O)NCC(O)CO)c(I)c(C(=O)NCC(O)CO)c1I (stereo not drawn)	/	/	/	9.8%	/	/
CS(=O)(=O)N1CCN(c2ccc(NC(=O)c3ccc([N+](=O)[O-])o3)cc2)CC1	-26.6%	0.4%	30.2*	1.2%	52.9*	6.1%
CC1CCc2c(C(=O)Nc3ccccn3)csc2C1 (stereo not drawn)	7.4%	-3.9%	47.1*	0.3%	69.7*	2.4%
C/C(=N\NC(=O)c1ccc(Cl)cc1)c1ccc2[nH]ccc2c1	-4.1%	-2.8%	24.4*	-3.0%	56.8	-4.7%
CN1CC(c2ccccc2Cl)C2(COc3ccccc3C2=O)C12C(=O)Nc1ccccc12 (stereo not drawn)	-9.7%	9.6%	16.1*	1.4%	55.3	8.4%
COc1ccc(S(=O)(=O)N2CCCOC2CNC(=O)C(=O)NCc2ccccc2F)cc1C (stereo not drawn)	-9.5%	/	-2.3	-2.6%	-4.0	-6.6%
Cc1cc2c(cc(C(=O)OC(C(=O)NC3CCCCC3)C(C)C)n2C)o1 (stereo not drawn)	-25.6%	/	/	-9.9%	/	/
COc1ccc(CCNC(=O)c2cc(=O)[nH]c3ccc(S(=O)(=O)N4CCCCC4C)cc23)cc1OC (stereo not drawn)	1.1%	/	/	2.9%	/	/
N#Cc1ccccc1NCc1ccccc1	-2.0%	-1.2%	-0.7	-0.7%	-8.5	2.0%
N=C1C(c2nc3ccccc3s2)=C(O)CN1CCCO	4.8%	2.8%	14.0	-0.9%	-12.3	0.2%
SMILES	Sm TGR block	FBPA Giardia inh	Cycloheximide cs	TbPYK inhibitor	Shiga inhibitor	LmPK inhibitor
O=C(CCc1nnc(COc2ccccc2)o1)NCc1ccccc1C(F)(F)F	-4.0%[57.1 µM]	-3.2%	16.7*	-8.5%	48.1	0.3%
OC1CCN(Cc2cccc3ccccc23)CC1	-2.2%	?	0.3	2.6%	-5.0	-8.0%
O=C(CCc1cn(Cc2ccccc2F)c2ccccc12)NCc1ccc(Cl)cc1	41.5%	/	/	2.8%	/	/
CC(=O)c1c(C)[nH]c(C(=O)COC(=O)CCSc2ccccc2)c1C	0.5%	-7.0%	-1.6	7.4%	-5.6	3.1%
COc1ccc(C(=O)C2CCN(C(=O)c3ccc(C)cc3)CC2)cc1	9.5%	5.7%	-0.9	2.8%	-17.8	0.4%
COc1ccc(/C(N)=N/OC(=O)c2ccc(OC)c([N+](=O)[O-])c2)cc1OC	24.8%	4.5%	-2.6	2.9%	3.4	3.4%
O=C(/C=C\c1ccccc1OC(=O)c1ccccc1F)c1cc2ccccc2o1	-22.8%	-2.7%	43.8*	0.4%	62.9	1.5%
COC(=O)[C@@]1(Cc2ccccc2)[C@H]2c3cc(C(=O)N4CCCC4)n(Cc4ccccn4)c3C[C@H]2CN1C(=O)c1ccccc1	/	-1.2%	/	/	/	/
